The full data set covers some 7,900 targets. This sample favours those with a hit. About 0.6% of all pairs of compound and target were hits.
compound: c1cn2cc(-c3ccc4cn[nH]c4c3)nc(Nc3ccc(N4CCOCC4)cc3)c2n1 [entospletinib]; experiment: log2 fold change, soluble protein after heating vs DMSO (PISA); higher = thermal stabilisation; K562 cells, 10 uM, 30 min; active = over 0.2 and 3.5 SD of the protein, either way, in both replicates (recomputed)
Method in brief: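 Soluble protein was quantified by TMTpro 16plex LC-MS/MS after channel sums were equalised. It was obtained as the supernatant after 21,000xg for 90 min from pooled aliquots of K562 cells (2×10^6 cells/mL, 10 μM compound, 30 min) heated for 3 min across 48°C-58°C and extracted in PBS with 0.5% NP-40 at 4°C. Thermal stability values are relative to control samples and come from duplicates. They are given as log2 fold changes.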

Chain of UniProt P58004 (P58004 whole entry, looked up): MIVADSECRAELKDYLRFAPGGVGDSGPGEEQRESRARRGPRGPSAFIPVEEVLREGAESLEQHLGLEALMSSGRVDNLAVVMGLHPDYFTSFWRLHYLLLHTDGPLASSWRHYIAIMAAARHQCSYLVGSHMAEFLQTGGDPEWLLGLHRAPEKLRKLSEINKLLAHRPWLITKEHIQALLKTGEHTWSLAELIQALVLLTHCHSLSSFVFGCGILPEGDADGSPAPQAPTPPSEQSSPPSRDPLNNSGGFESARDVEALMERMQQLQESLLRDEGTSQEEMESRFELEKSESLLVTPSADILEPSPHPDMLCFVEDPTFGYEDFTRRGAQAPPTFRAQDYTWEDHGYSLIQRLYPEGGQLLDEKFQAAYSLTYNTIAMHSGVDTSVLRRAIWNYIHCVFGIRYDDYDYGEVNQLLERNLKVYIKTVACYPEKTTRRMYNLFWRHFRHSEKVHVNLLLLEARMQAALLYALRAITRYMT
Chain of UniProt P04049 (P04049 whole entry, looked up): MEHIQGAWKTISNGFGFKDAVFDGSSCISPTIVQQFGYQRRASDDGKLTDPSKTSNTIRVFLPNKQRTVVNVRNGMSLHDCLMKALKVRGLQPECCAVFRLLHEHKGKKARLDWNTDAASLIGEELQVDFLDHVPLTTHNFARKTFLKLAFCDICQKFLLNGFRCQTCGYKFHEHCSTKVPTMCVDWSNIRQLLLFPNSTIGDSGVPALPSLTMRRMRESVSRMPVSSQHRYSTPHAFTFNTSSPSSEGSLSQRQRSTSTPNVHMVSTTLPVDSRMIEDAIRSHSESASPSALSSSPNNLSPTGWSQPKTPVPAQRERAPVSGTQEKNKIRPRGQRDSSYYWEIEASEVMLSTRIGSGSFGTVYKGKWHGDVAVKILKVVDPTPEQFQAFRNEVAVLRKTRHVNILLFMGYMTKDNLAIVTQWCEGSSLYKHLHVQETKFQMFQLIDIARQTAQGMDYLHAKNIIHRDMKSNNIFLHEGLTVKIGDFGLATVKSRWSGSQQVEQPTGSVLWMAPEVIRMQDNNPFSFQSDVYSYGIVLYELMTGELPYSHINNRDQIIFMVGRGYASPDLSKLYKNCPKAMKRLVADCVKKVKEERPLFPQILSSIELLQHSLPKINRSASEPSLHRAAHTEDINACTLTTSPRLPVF
Chain of UniProt Q13464 (Q13464 whole entry, looked up): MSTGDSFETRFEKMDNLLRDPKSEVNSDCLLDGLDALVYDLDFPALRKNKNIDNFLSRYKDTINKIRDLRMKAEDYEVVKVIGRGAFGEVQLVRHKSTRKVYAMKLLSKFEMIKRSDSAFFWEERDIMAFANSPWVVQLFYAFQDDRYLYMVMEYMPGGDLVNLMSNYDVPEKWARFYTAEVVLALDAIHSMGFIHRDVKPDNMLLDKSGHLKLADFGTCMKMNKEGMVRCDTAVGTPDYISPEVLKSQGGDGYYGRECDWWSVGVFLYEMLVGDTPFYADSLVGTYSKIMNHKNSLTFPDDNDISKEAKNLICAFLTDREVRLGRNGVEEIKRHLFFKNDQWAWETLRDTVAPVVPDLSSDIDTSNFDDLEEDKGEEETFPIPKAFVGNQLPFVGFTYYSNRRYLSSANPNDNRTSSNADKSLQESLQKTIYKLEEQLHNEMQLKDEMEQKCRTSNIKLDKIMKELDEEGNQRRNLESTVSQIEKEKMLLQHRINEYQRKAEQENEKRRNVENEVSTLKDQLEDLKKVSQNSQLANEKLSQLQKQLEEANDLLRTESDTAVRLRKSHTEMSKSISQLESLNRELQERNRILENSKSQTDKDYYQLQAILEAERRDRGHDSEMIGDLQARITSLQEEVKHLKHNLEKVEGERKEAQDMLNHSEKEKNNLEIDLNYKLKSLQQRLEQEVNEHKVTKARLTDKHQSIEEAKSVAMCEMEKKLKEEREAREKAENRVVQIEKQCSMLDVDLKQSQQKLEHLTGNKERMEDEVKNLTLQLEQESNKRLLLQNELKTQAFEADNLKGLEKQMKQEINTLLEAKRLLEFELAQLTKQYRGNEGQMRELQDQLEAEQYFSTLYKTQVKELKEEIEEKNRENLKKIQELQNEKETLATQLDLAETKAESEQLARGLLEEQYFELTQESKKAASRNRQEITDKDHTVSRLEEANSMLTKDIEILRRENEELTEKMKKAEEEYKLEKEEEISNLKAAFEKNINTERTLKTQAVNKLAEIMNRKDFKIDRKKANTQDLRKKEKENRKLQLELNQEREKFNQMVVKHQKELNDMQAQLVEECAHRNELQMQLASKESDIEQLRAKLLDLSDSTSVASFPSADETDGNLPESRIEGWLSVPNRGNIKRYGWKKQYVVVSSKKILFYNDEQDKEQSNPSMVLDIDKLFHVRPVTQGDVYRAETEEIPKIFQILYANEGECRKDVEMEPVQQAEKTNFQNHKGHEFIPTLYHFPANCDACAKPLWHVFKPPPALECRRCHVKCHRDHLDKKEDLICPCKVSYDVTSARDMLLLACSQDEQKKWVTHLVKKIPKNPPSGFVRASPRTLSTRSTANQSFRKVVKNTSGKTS
Chain of UniProt Q13530 (Q13530 whole entry, looked up): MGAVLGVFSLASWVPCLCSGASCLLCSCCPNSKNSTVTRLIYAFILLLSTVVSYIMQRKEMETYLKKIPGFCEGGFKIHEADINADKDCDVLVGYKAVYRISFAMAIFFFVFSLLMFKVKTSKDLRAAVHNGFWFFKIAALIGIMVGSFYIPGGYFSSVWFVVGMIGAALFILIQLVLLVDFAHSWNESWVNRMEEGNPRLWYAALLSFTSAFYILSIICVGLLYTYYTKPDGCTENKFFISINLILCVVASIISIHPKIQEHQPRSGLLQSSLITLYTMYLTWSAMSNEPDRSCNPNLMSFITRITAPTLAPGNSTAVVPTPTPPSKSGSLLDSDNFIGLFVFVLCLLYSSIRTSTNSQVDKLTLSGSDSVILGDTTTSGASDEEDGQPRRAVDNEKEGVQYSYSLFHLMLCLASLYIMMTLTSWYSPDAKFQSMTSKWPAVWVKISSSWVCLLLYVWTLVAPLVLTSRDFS
Chain of UniProt Q96GF1 (Q96GF1 whole entry, looked up): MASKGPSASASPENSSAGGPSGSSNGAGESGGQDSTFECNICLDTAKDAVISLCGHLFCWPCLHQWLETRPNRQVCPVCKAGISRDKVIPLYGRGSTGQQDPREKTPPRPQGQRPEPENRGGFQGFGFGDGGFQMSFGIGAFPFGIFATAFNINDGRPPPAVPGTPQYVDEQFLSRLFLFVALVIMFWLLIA
Chain of UniProt O94885 (O94885 whole entry, looked up): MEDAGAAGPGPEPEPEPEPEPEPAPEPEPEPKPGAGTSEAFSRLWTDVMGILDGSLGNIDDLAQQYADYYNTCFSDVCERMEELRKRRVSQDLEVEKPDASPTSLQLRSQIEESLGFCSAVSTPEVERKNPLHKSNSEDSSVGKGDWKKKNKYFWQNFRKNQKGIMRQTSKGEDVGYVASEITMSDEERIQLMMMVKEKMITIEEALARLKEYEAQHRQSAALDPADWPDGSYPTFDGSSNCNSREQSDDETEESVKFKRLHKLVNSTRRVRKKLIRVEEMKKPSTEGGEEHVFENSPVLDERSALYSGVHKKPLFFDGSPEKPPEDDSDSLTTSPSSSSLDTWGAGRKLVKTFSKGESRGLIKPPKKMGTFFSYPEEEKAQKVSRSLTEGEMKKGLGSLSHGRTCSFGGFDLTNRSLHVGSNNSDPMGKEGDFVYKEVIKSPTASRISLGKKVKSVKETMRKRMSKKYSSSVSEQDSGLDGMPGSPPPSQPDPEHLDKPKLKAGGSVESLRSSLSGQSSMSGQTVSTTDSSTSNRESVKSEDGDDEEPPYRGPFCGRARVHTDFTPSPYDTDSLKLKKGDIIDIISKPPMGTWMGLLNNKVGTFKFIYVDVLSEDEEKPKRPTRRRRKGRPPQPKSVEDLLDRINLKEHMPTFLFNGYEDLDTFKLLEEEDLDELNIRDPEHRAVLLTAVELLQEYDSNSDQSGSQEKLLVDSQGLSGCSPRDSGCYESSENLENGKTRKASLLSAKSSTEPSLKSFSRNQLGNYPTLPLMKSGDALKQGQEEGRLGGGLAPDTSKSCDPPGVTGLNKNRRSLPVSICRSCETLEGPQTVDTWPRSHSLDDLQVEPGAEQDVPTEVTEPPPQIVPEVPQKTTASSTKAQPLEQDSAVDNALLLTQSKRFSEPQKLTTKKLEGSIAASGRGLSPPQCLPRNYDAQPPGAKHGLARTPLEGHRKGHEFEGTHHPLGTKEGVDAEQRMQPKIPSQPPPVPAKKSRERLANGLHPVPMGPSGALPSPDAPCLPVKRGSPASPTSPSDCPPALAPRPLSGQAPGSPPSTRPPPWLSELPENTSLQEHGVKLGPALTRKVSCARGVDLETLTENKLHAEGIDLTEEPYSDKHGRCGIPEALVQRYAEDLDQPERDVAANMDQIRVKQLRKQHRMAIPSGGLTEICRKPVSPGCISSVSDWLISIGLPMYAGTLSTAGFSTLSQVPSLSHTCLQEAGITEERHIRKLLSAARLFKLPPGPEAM
Chain of UniProt Q92930 (Q92930 whole entry, looked up): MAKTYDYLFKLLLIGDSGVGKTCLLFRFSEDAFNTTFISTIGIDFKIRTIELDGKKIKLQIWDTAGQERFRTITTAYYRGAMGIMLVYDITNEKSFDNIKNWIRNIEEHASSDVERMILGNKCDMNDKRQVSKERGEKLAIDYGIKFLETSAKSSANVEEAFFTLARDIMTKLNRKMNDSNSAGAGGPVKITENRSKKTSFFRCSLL
Chain of UniProt Q9Y3L5 (Q9Y3L5 whole entry, looked up): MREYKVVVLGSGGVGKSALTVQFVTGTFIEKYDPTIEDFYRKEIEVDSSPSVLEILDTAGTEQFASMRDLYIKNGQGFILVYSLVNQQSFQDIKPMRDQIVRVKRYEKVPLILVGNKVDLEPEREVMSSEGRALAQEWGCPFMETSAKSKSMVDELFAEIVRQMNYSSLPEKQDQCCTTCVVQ
Chain of UniProt Q9BUV8 (Q9BUV8 whole entry, looked up): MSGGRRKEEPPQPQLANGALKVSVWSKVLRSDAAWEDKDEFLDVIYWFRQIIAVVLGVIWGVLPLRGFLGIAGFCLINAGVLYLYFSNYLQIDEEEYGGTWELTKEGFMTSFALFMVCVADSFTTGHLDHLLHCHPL

Target	log2 fold change
SESN2 (UniProt P58004)	0.167 (inactive)
SCD (UniProt O00767)	0.023 (inactive)
RCC1 isoform 2 (UniProt P18754)	-0.022 (inactive)
RBM25 (UniProt P49756)	-0.078 (inactive)
SDCBP isoform 2 (UniProt O00560)	-0.2 (inactive)
RSF1 (UniProt Q96T23)	0.052 (inactive)
SIK3 (UniProt H0Y4E8)	0.021 (inactive)
RAF1 isoform 2 (UniProt P04049)	-0.007 (inactive)
ROCK1 (UniProt Q13464)	-0.009 (inactive)
SEC24A (UniProt O95486)	0.024 (inactive)
RARS2 (UniProt Q5T160)	0 (inactive)
SERINC3 (UniProt Q13530)	0.01 (inactive)
RPS3 (UniProt E9PJN9)	0.2 (inactive)
RNF185 (UniProt Q96GF1)	0.128 (inactive)
RAB5IF isoform 5 (UniProt Q9BUV8)	-0.086 (inactive)
REL (UniProt Q04864)	0.054 (inactive)
RECQL (UniProt P46063)	0.012 (inactive)
RAP2C (UniProt Q9Y3L5)	0.017 (inactive)
SLC1A5 (UniProt Q15758)	-0.032 (inactive)
RAB8B (UniProt Q92930)	-0.04 (inactive)
RPS18 (UniProt P62269)	0.094 (inactive)
RSPRY1 (UniProt Q96DX4)	-0.023 (inactive)
SASH1 (UniProt O94885)	0.053 (inactive)

Reference: the supplement of paper PMC10849652
